Only some compounds are listed: those with a hit (about 8.3% of all), similar ones and a draw of the others.
MCF10A rereplic: induces DNA re-replication in MCF 10a normal breast cells; MCF 10A DNA re-replication, Hoechst nuclear intensity, 48 h; Potency, µM (doses to about 46.1 µM), for the others: top-dose activity, positive = re-replication, actives largely listed as activators; 2.9% of 350,000 active; AID 624296; also: potency is read from the fitted curve at half-maximal effect; % of control where 0% means no effect; nearly all actives have a fitted effect of over 50% in size
VP16 counter: Gal4-VP16 reporter inhibition counter-screen; Potency, µM (series often up to 53.6 µM), inactives show at the top dose activity, negative = inhibition, usual class: inhibitors; Drosophila S2 Gal4-VP16 UAS-luciferase, luminescence, 20 h; AID 2546; 3.5% of 310,000 active;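 also: Gal4-VP16 expression switched on by copper sulfate through the metallothionein promoter; potency is read from the fitted curve at half-maximal effect; % is scaled to controls: 0 for no effect and ±100 for the full control effect; nearly all actives have a fitted effect of over 50% in size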
SW480 rereplic: inducers of DNA re-replication in SW480 colon cancer cells | SW480 DNA re-replication, Hoechst DNA content imaging, 48 h | Potency, µM (top dose mostly 46.1 µM), for the others: at the highest dose re-replication activation, hits mostly activators | 1.8% of 340,000 active; also: potency is read from the fitted curve at half-maximal effect; % of control where 0% means no effect; nearly all actives have a fitted effect of over 55% in size
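Image-based read-out: total Hoechst fluorescence of nuclei (405 nm excitation, 500-530 nm emission), with hits raising the fraction of high-intensity nuclei. SW480 colon cells incubated 48 hr with compounds at 37 C.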
BCR signal inh: blocks chronic active B-cell receptor signaling; ABC-DLBCL IkBa-CBG/CBR reporter, luminescence ratio, 4 h; Potency, µM (series often up to 46.1 µM), for inactives: at the highest dose activity change, negative = inhibition, actives largely listed as inhibitors; 0.05% of 340,000 active; AID 493014; active = well fitted inhibition curve with a large enough effect in the signal ratio, with a control signal flat, not every such curve was filed as active; inconclusive = small, poorly fitted or top-dose-only effect, or effect the other way, or a change in a side signal; the % refers to the signal ratio;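 also: potency is read from the fitted curve at half-maximal effect; plate controls were basal doxycycline-induced cells for no effect and cells given 10 µM MG132 for full effect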
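Compounds up to 46 uM were incubated four hours with TMD8 cells whose green CBG68 luciferase is fused to IkappaBalpha; red CBR luminescence normalised the signal, and concentration-effect curves were fitted to fusion, red and ratio data.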
RORg inh: blocks mouse ROR gamma transcriptional activity. P51450. Drosophila S2 Gal4-RORgamma UAS-luciferase reporter, 20 h. Potency, µM (top dose mostly 53.6 µM), for inactives: at the highest dose activity change, negative = inhibition, actives largely listed as inhibitors. 5.4% of 310,000 active. AID 2551; also: potency is read from the fitted curve at half-maximal effect; % is scaled to controls: 0 for no effect and ±100 for the full control effect; nearly all actives have a fitted effect of over 60% in size
Target sequence (P51450 whole entry, looked up, the tested form may be a part): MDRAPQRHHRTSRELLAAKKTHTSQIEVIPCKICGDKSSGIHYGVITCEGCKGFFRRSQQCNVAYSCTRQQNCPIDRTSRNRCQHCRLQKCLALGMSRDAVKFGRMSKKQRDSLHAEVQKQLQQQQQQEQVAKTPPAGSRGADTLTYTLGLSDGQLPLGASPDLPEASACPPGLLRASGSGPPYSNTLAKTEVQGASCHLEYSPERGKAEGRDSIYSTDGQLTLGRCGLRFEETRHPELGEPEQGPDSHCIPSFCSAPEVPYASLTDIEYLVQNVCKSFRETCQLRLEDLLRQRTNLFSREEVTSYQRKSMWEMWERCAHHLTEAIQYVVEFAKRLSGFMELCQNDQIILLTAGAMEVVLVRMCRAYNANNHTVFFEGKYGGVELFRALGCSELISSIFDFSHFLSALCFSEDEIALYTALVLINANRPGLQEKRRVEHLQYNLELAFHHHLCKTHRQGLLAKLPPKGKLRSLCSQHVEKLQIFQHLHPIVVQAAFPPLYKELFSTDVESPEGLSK
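Compounds are pin-transferred onto Drosophila Schneider cells expressing a copper-inducible Gal4–ROR gamma transactivation domain fusion. After 1 hr, copper sulfate is added to 700 uM final; luciferase is read 20 hr later.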
Giardia killer: Giardia lamblia killing. Giardia lamblia trophozoite viability. activity change, % at 7.66 µM, hits read low. 0.15% of 340,000 active; in the data active = activity change below about -80%; inconclusive = between about -30% and that limit;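 also: parasites exposed to compound for two days anaerobically before the ATP read; % is scaled to controls: 0 for no effect and ±100 for the full control effect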
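Trophozoite viability was measured as ATP-dependent luminescence, read 15-30 min after reagent addition. Before that, parasites at 100 cells/well were exposed to compounds for 48 h, anaerobically, at 37 deg C.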
* hit, by the source's call; ? = inconclusive; . = no result shown; [ ] = dose if it differs, or a comment. Unless noted, calls follow the shape of the dose curve; as a rule, active = well fitted curve in the direction sought with a large enough effect; inconclusive = small, poorly fitted or top-dose-only effect, or another doubt; inactive = no such curve, though single readings can be large; an effect the other way counts as inactive or inconclusive.

SMILES | MCF10A rereplic | VP16 counter | SW480 rereplic | BCR signal inh | RORg inh | Giardia killer
O=C1N=C2SCCN2/C1=C\c1ccc(Cl)cc1 | 18.4µM* | 16.1% | 1.7% | ? | -43.2% | -4.4
COc1ccc(N2CCN(CCS(=O)(=O)c3cc(Cl)ccc3Cl)CC2)cc1 | 5.8µM* | . | 7.31µM* | -10.7% | . | 2.1
CCn1nc(C)cc1C(=O)NC1CCCc2c1cnn2-c1ccc(C)c(C)c1 (configuration not stated) | ? | ? | ? | -10.2% | 25.1% | 3.6
COCCOC(=O)c1[nH]c2c(c1C)C(=O)CC(c1ccc(F)cc1)C2 (configuration not stated) | ? | -6.1% | ? | -1.2% | 33.7% | -12.2
Cc1nc(SC2CCOC2=O)c2c(C)c(C)sc2n1 (configuration not stated) | -8.0% | 15.8µM* | -26.0% | ? | 11.2µM* | 0.6
COc1ccc(N(CC(=O)Nc2ccc(C(C)C)cc2)S(=O)(=O)c2c(C)noc2C)cc1 | 15.5% | -21.1% | 4.5% | -10.2% | -21.4% | 13.6
O=C(N/N=C/c1ccccc1C(=O)O)c1ccc(COc2cccc3cccnc23)cc1 | -7.2% | 14.3% | 0.6% | -0.6% | 3.5% | -3.7
COc1cc(C2c3cc4c(cc3C(O)C3COCC23)OCO4)cc(OC)c1OC (configuration not stated) | ? | . | 13µM* | . | . | -8.9
Cc1cc(/C=C2/C(=O)NN(c3ccccc3)C2=O)c(C)n1-c1ccc(O)cc1 | ? | 3.98µM* | 1.1% | ? | 14.1µM* | ?
Cc1ccc(NC(=O)CSCC(=O)Nc2ccccc2N2CCCCC2)cc1 | ? | . | 3.6% | 11.3% | . | -9.9
S=C(NCCN1CCCCC1)Nc1ccc(Br)cc1 | -0.3% | -8.8% | 16.4µM* | 2.8% | ? | 30.6
CCOc1ccc(S(=O)(=O)NCCC(=O)NCC(c2ccccc2OC)N2CCCC2)cc1 (configuration not stated) | 6.1% | -5.5% | 0.7% | 8.3% | -3.0% | -8.7
CCN(Cc1ccccc1)S(=O)(=O)c1c[nH]c(C(=O)OC)c1 | -0.4% | 3.7% | -3.0% | -5.8% | -6.0% | 50.5
CCOc1ccc(C(=O)N(CC(=O)Nc2cccc(C)c2C)CC2CCCO2)cc1OC (configuration not stated) | -1.7% | . | 0.4% | 0.2% | . | 8.3
Cc1csc(NC(=O)c2cc3c(s2)-c2ccccc2OC3)n1 | 14.6µM* | -17.6% | 19.0% | ? | 40.9% | -10.3
CCOc1ccc(S(=O)(=O)N(CC(=O)Nc2cccnc2)c2ccc(F)cc2)cc1 | ? | -13.0% | ? | 7.6% | 10.6% | 10.6
Cc1ccsc1/C=C1/SC(N2CCOCC2)=NC1=O | . | ? | . | ? | 8.7% | .
O=C(N/N=C/C=C\c1ccccc1[N+](=O)[O-])c1cccnc1 | 0.9% | ? | 7.1% | -12.8% | 10µM* | 15.7
c1ccc(CN2CCC(N3CCN(Cc4ccc5c(c4)OCO5)CC3)CC2)cc1 | 20.6µM* | 4.3% | -0.5% | -5.5% | 9.2% | -10.0
CCOC(=O)C1=CN(CC2CCCO2)C=C(C(=O)OCC)C1c1ccccc1C(F)(F)F (configuration not stated) | 13µM* | -4.5%[10 µM] | 14.6µM* | 7.8% | 8.1% | 6.0
Clc1ccccc1-c1nccc(NCc2cccs2)n1 | . | -10.8% | . | . | ? | .
CC(C)NC(=O)c1onc(CSc2ccccc2)c1C(=O)O | -1.3% | -15.2% | -15.1% | ? | -43.0% | 3.4
Cc1ccc(C(=O)CCS(=O)(=O)c2ccc(F)cc2)cc1 | ? | 3.55µM* | ? | ? | 3.16µM* | 10.1
CC(=O)Nc1cccc(NC(=O)Cc2ccc3ccccc3c2)c1 | 6.2% | -3.4% | -6.2% | ? | -14.1% | -0.2
CC(C)(C)OC(=O)[C@H](Cc1ccccc1)NC(=O)c1nc[nH]c1C(=O)NC1CCN(C(=O)OC(C)(C)C)CC1 | 5.3% | 7.08µM* | -3.1% | ? | 5.01µM* | 16.4
COc1ccc(C(=O)CSc2nnc(CCc3ccccc3)n2-c2ccccc2)cc1 | 7.31µM* | ? | 17.3% | 8.9% | 15.8µM* | 8.3

Source: PubChem
